GBA activity – Glucocerebrosidase. Lysosomal acid glucosylceramidase (Homo sapiens), P04062. AID 360, 2006. Potency, µM. hit rate 1.1% among 48,000. purified enzyme, resorufin glucoside fluorescence (screen aimed at inhibitors), 20 min; in the data active = potency below about 15 µM; inconclusive = mostly about 16 µM to 33 µM;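 also: the screen sought inhibitors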
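Wild-type enzyme at 0.2 nM final in 50mM citric acid/KH2PO4, 10mM sodium taurocholate, 0.01% tween-20, pH 5.9, with resorufin beta-D-glucopyranoside at 30 uM final. Compounds titrated, 20 min at RT, red fluorescence read; AC50 from titration.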
HEK293 cAMP cs – qHTS Assay for Agonists of the Thyroid Stimulating Hormone Receptor: Activators of Intracellular cAMP Concentrations in Parental HEK 293 | Potency, µM (titrated, usually from 57.1 µM), without a hit: at the highest dose activation, usual class: activators | hit rate 2.5% among 73,000 | parental HEK293 CNG cAMP sensor, membrane potential fluorescence; also: % of control where 0% means no effect; nearly all actives have a fitted effect of over 55% in size
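Counterscreen for endogenous-receptor signalling: CNG-channel HEK 293 cells report cAMP rise by membrane depolarization. After 60 min dye equilibration with 100 uM RO 20-1724, compounds incubated 30 min before bottom-read fluorescence at 590 nm.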
ERK AVP block – qHTS Assay for Inhibitors of the ERK Signaling Pathway using a Homogeneous Screening Assay. HEK293-V1b, vasopressin-stimulated pERK AlphaScreen. Potency, µM (series often up to 57.5 µM), for the others: at the top dose activity, negative = inhibition, usual class: inhibitors. hit rate 0.99% among 72,000; also: % is scaled to controls: 0 for no effect and ±100 for the full control effect; nearly all actives have a fitted effect of over 55% in size
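V1b-HEK293 cells; cpd 30 min 37C; 25 nM vasopressin 5 min; lyse 10 min; AlphaScreen beads 5 hr RT. Normalized to DMSO basal and 25 nM vasopressin; AC50 by Hill fit.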
Casp1 inh – qHTS Assay for Allosteric/Competitive Inhibitors of Caspase-1; hit rate 0.03% among 75,000; Caspase-1 enzyme, Ac-WEHD-AFC fluorogenic rate; AID 900, 2007; P29466; Potency, µM (highest dose often 57.5 µM), for the others: top-dose activity change, negative = inhibition, actives largely listed as inhibitors;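 also: plate controls were vehicle for no effect and no substrate for full effect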
TSHR ag – qHTS Assay for Agonists of the Thyroid Stimulating Hormone Receptor; hit rate 0.48% among 73,000; HEK293-CNG-TSHR cells (CNG channel as cAMP sensor), membrane potential dye, cAMP; Potency, µM (doses to about 57.1 µM), inactives show at the top dose activation, actives largely listed as activators; active = well fitted activation curve with a large enough effect in the main read-out, with a control signal flat, not every such curve was filed as active; inconclusive = small, poorly fitted or top-dose-only effect, or a change in a side signal; inactive = no such curve, though single readings can be large or run the other way; % of control where 0% means no effect;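 also: the control signal comes from parental cells without the receptor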
Target sequence (P16473 whole entry, looked up): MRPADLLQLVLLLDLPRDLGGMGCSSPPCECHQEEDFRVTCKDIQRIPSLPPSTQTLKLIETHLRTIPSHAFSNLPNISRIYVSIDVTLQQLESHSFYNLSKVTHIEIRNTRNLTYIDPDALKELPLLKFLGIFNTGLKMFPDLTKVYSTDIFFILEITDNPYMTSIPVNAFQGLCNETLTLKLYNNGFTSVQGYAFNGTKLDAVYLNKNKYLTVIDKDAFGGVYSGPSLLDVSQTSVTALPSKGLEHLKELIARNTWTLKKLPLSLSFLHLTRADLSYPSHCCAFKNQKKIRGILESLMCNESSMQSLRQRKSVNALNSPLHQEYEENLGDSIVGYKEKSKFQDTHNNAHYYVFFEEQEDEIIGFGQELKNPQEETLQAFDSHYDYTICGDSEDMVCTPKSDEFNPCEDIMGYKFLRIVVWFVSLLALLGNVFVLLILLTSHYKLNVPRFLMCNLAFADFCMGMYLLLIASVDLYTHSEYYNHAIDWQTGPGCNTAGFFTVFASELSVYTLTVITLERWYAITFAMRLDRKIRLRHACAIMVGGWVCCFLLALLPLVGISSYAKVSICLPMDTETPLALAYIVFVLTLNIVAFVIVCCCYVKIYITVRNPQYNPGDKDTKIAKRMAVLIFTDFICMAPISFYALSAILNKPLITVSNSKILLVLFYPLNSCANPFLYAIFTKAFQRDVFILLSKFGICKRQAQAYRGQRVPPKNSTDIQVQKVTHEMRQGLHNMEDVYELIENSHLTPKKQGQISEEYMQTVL
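HEK 293 cells stably expressing TSHR and a cAMP-gated CNG channel; parental CNG-only cells as counterscreen. Cells preloaded 60 min with membrane potential dye plus 100 uM RO 20-1724, then compound 30 min; fluorescence read at 590 nm.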
Caspase-7 inhib – qHTS Assay for Allosteric/Competitive Inhibitors of Caspase-7; recombinant caspase-7, Ac-DEVD-AFC fluorescence rate; P55210; hit rate 0.02% among 75,000; Potency, µM (highest dose often 57.5 µM), for inactives: top-dose activity change, negative = inhibition, most hits filed as inhibitors; active = well fitted inhibition curve with a large enough effect in the main read-out, with a control signal flat, not every such curve was filed as active; inconclusive = small, poorly fitted or top-dose-only effect, or a change in a side signal; also: % of control where 0% means no effect
* = called active by the depositor; i = inactive; ? = inconclusive; nt = not tested or not shown; [ ] = dose if it differs, or a comment. Compounds with a hit are over-represented: about 4.5% of the library has one in this group of screens. Unless noted, calls follow the shape of the dose curve; as a rule, active = well fitted curve in the direction sought with a large enough effect; inconclusive = small, poorly fitted or top-dose-only effect, or another doubt; inactive = no such curve, though single readings can be large; an effect the other way counts as inactive or inconclusive. Potency is read from the fitted curve at half-maximal effect.

SMILES	GBA activity	HEK293 cAMP cs	ERK AVP block	Casp1 inh	TSHR ag	Caspase-7 inhib
Cc1c(C(=O)NC2CCCCC2)sc2nc3ccc(N)cc3n12	nt	-5.2%	-24.2%	-2.4%	-19.8%	0.3%
CCOC(=O)N/N=C1/C[C@@H](O)[C@@H](O)[C@@H]2[C@@H]3C(=O)N(c4cccc(Oc5ccccc5)c4)C(=O)[C@H]3CC[C@H]12	nt	-5.4%[11.4 µM]	20.3%[11.5 µM]	0.0%[11.5 µM]	-7.3%[11.4 µM]	-0.5%[11.5 µM]
CC(=O)NCCSC(=O)c1ccc(F)cc1	nt	3.16µM*	21.6%	-1.9%	?	-0.4%
CCN1C(=O)C2(Nc3ccccc3-c3nc4ccccc4n32)c2cc(OC)ccc21 (stereo not given)	>76.9	7.94µM*	-16.0%	-14.9%	?	-8.9%
CC(C)CCSc1nc2c(c(=O)[nH]c(=O)n2C)n1CCc1ccccc1	>76.9	10µM*	?	0.7%	?	-2.2%
O=C(Oc1ccc(-c2cn3c(n2)SCC3)cc1)c1ccccc1	?	21.5%	15.8µM*	-10.2%	5.4%	-19.4%
CCn1c(=O)c(C(=O)NCc2cccnc2)c(O)c2ccccc21	>76.9	23.7%	-21.9%	-0.2%	26.0%	-0.2%
CCC(c1nnnn1Cc1cccs1)N1CCN(c2nc3ccccc3s2)CC1 (stereo not given)	nt	31.6µM*	?	-2.2%	?	-2.0%
C=CCn1c(C)cc(C(=O)CSc2nc3ccccc3c(=O)[nH]2)c1C	>76.9	25.1µM*	20µM*	1.8%	?	-3.5%
Cc1ccc(OCc2nnc(SCc3nc4ccccc4[nH]3)n2Cc2ccco2)cc1	>76.9	31.6µM*	31.6µM*	-7.8%	?	-12.3%
CCC(C)(C)NC(=O)C(c1ccncc1)N(Cc1cccs1)C(=O)Cn1nnc2ccccc21 (stereo not given)	>76.9	20µM*	-4.6%	1.0%	?	2.2%
CC1(C(=O)NCC2CC2)C=CC2(CCCCC2)N1C(=O)c1ccccc1 (stereo not given)	nt	10µM*	0.3%	-2.9%	?	-0.6%
CCOc1ccc(-c2nc(C#N)c(N3CCOCC3)o2)cc1	nt	14.0%	?	-2.9%	12.4%	-1.9%
COc1cccc(-c2nc(NCc3ccccc3)c3ccccc3n2)c1	nt	31.6µM*	?	-16.0%	?	-19.6%
CCCCCCCCCCC(C)(C)C(=O)Nc1c(OC)cc(OC)cc1OC	nt	?	11.1%	-1.8%	?	-6.9%
CCC(c1nnnn1Cc1cccs1)N1CCN(C2CCCC2)CC1 (stereo not given)	>76.9	5.01µM*	1.7%	-2.5%	?	0.7%
CN(Cc1ccco1)c1nc(-c2ccccc2C(F)(F)F)nc2ccccc12	nt	10µM*	1.8%	-2.9%	?	-3.1%
Cc1ccc2cc(C(c3nnnn3CC3CCCO3)N3CCCC4(CCCCC4)C3)c(=O)[nH]c2c1 (stereo not given)	10.1*	20.0%	-2.0%	-11.2%	5.4%	-9.8%
CC(NC(=O)C(C)(C)C)c1nc2ccccc2n1C (stereo not given)	>76.9	2.6%	-3.6%	2.1%	-1.6%[11.4 µM]	-1.3%
Cc1cc(OCCCCCNCCO)cc(C)c1Cl	nt	8.2%[11.4 µM]	39.8µM*	-1.2%	7.1%[11.4 µM]	-0.2%
C#CCCCO/N=C1/C[C@@H](O)[C@@H](O)[C@@H]2[C@@H]3C(=O)N(Cc4ccccc4)C(=O)[C@H]3CC[C@H]12	nt	-2.9%[11.4 µM]	-1.9%[11.5 µM]	-1.1%[11.5 µM]	-5.6%[11.4 µM]	0.2%[11.5 µM]
Cc1cc(C2N=C(N)Nc3nc4ccccc4n32)c(C)n1-c1ccccc1Cl (stereo not given)	12.7*	2.2%	2.7%	0.6%	-0.2%[11.4 µM]	0.0%
Cc1ccc2cc(C#N)c(NCCNC(=O)C3CCC3)nc2c1C	>76.9	27.8%	2.7%	nt	nt	?
Nc1nc(Nc2ccccc2)nc2ccccc12	?	-94.1%	12.6µM*	0.2%	?	0.9%
Cc1ccc(C2C3CSCC=C3C(C#N)=C(N)C2(C#N)C#N)cc1 (stereo not given)	11.8*	-1.9%	8.2%	?	25.1µM*	-28.5%
SMILES	GBA activity	HEK293 cAMP cs	ERK AVP block	Casp1 inh	TSHR ag	Caspase-7 inhib
Fc1ccc(C(c2nnnn2Cc2ccccc2)N2CCSCC2)cc1 (stereo not given)	>76.9	12.6µM*	-1.7%	0.9%	?	-1.6%
Cn1c(=O)n(Cc2ccccc2F)c(=O)c2c1nc1n2CCCN1CCc1ccccc1	13.5*	-12.4%	-14.5%	-3.3%	-31.8%	-1.8%
CCCCN(CC)CCNS(=O)(=O)c1cccc2cccnc12	nt	12.2%	nt	-0.4%	11.7%	-0.5%
N#Cc1ccc(CN2CCC3(CC2)CCN(C(=O)c2cccc(F)c2)CC3)cc1	nt	4.2%	-3.4%	-1.5%	-0.3%	0.7%
FC(F)(F)c1cc(CO[C@H]2CCCN[C@H]2c2ccccc2)cc(C(F)(F)F)c1	nt	20µM*	-20.2%	1.6%	?	-0.7%
O=C(CCN1CCN(c2ccccc2F)CC1)Nc1ccccc1F	>76.9	29.1%	-4.5%	-2.2%	17.7%	-1.4%
COc1cccc(OC)c1OCCNCCO	nt	?	nt	-1.5%	?	2.2%
COc1ccc(C2CC(=O)c3cnc(NC(=O)c4ccccc4OC)nc3C2)c(OC)c1 (stereo not given)	>76.9	?	10µM*	-12.0%	?	-16.7%
O=C(CS(=O)(=O)Cc1ccccc1)Nc1nc2ccccc2s1	nt	-13.2%	25.1µM*	1.6%	1.6%	-2.2%
COc1cc(NC(=O)c2cc(-c3cccc(O)c3)on2)cc(OC)c1OC	nt	-0.8%	-29.0%	-0.2%	-7.5%	-1.4%
O=C(C[N+]12CN3CN(CN(C3)C1)C2)c1ccc(-c2ccccc2)cc1	nt	-3.2%[11.4 µM]	4.9%[11.5 µM]	-0.5%[11.5 µM]	0.6%[11.4 µM]	-1.2%[11.5 µM]
COc1ccc(C2CC(=O)c3cnc(NC(=O)c4cccc(OC)c4)nc3C2)cc1 (stereo not given)	>76.9	?	-13.5%	-2.2%	?	0.9%
N#Cc1ccc(-c2nnnn2-c2ccc3c(c2)OCO3)cc1	14.8*	8.1%	-28.9%	-1.8%	3.5%	-1.2%
O=C(Oc1ccccc1)c1ccc(-n2cnnn2)cc1	>76.9	-6.5%	-7.9%	-1.5%	-1.2%	0.4%
CCCC(=O)Nc1ccc(C(=O)Nc2nnc(COC)s2)cc1	0.768*	11.0%	-1.7%	0.1%	-5.4%	1.8%
COc1cccc(/C=N/n2c(C)nc3ccccc32)c1OC	?	15.8µM*	?	-2.8%	?	-2.3%
O=C(Nc1ccc(N2CCN(C(=O)c3ccccc3)CC2)c(Cl)c1)c1ccco1	nt	12.9%	?	-1.5%	nt	-6.4%
COc1ccc(C(=O)Nc2nnc(C(F)(F)F)s2)cc1	3.35*	11.9%	-13.0%	-0.1%	-7.0%	-1.0%
O=c1c2ccccc2nnn1CSc1nnc(COc2ccc(Cl)cc2)n1Cc1ccco1	>76.9	27.3%	13.4%	-4.6%	nt	-5.3%
Cn1c(-c2cccc(Br)c2)cnc1NCc1cccnc1	>76.9	-2.0%	-18.0%	-0.9%	8.0%	1.6%
Cc1cc(C)c(NC(=O)CN2C(=O)NC3(CCCCC3)C2=O)c(C)c1	>76.9	1.4%	-15.0%	-0.7%	3.6%	0.9%

Screening results as filed in PubChem BioAssay.
